The list is a sample of the results.
aSyn UTR act = Activators working through SNCA 5'UTR binding (MLPCN); activity score, % (tested at 7.5 µM), hits read low; alpha-synuclein 5'UTR reporter, activators screen; actives 7.1% (n = 300,000); AID 1814; in the data active = activity score below about -60%
A number is an active result; - = inactive.

SMILES | aSyn UTR act
C(=N\Nc1nc2ccccc2[nH]1)/c1c[nH]c2ccccc12 | -223.8
O=C(COc1ccccc1)Nc1cc(Cl)ccc1Cl | -91.4
N#Cc1ccccc1NC(=O)c1ccc2c(Cl)c3c(nc2c1)CCCC3 | -219
CSc1nsc(NC(=O)Cc2ccccc2)n1 | -85.4
Cc1ccccc1NC(=O)Nc1ccc2c(c1)CCC2 | -141
CSc1ncccc1C(=O)OCC(=O)c1cc(C)n(CC2CCCO2)c1C (centres undefined) | -69
COc1ccc(/C=c2/sc3n(c2=O)C(c2ccccc2OC)C2=C(N=3)c3ccccc3CC2)cc1O (centres undefined) | -
Cc1cccc(-n2ncc3c(N)ncnc32)c1 | -74
Oc1c(CN2CCN(c3ccccc3)CC2)cc(Br)c2cccnc12 | -
CC(C)c1ccc(NC(=O)c2ccc3snnc3c2)cc1 | -117
Cc1cc(C(=O)O/N=C(\N)c2ccncc2)ccc1[N+](=O)[O-] | -124.1
Oc1ccccc1/C=N/Nc1nccnc1Cl | -
O=c1[nH]c(/C=C/c2ccccc2Cl)nc2ccccc12 | -265
CC(C)c1ccc2c(c1)CCC1C(C)(CN)CCCC21C (centres undefined) | -
CCCN1C/C(=C/c2ccc3c(c2)OCO3)C(=O)/C(=C/c2ccc3c(c2)OCO3)C1 | -105
COc1ccc(C2=NN(CN3C(=O)C(=O)c4ccccc43)C(c3ccc(OC)cc3)C2)cc1 (centres undefined) | -182
Cc1cccc(NC(=S)NC(=O)c2oc3ccccc3c2C)n1 | -144
O=c1c2ccccc2nc2ccc(NCc3cccs3)nn12 | -164
CCOC(=O)c1c(C)nc(-c2ccccc2)nc1N | -120
Cc1ccc(Oc2nccc(-c3ccc(Cl)cc3)n2)cc1 | -67.1
Cc1ccc(C)c(NC(=O)Nc2ccc3c(c2)OCO3)c1 | -73
Cc1nc(SCc2ccccc2)nc2c1CCC2 | -115
Cc1cc(C)n(CC(=O)NC2CCCc3c2cnn3-c2ccc(C)c(C)c2)n1 (centres undefined) | -84
CC(=O)Nc1ccc(/C=N/N2CCCCC2)cc1 | -96
C/C(=N\Nc1cccc([N+](=O)[O-])c1)c1cc(F)ccc1O | -131
SMILES | aSyn UTR act
Cn1cccc1-c1cc(C(=O)N/N=C/c2cc(Br)ccc2O)[nH]n1 | -
CN(CC(=O)Nc1ccc2c(c1)OCO2)S(=O)(=O)c1cccs1 | -76
O=C(COC(=O)c1ccc(-c2nnc(-c3ccccc3)o2)cc1)c1ccccc1 | -126
COc1ccccc1-c1ccc(=O)n(CC(=O)NCc2cccs2)n1 | -73
Cc1ccc(N=Cc2ccc(O)cc2O)cc1F | -84
Cc1ccc2nc(-c3ccc(NS(=O)(=O)c4ccc(F)c(F)c4)cc3)sc2c1 | -124
Cc1ccc(NC(=O)c2ccco2)cc1C | -103
COc1cnc(-c2ccccn2)nc1NC(C)C | -
CCOc1ccc(C(=O)Nc2ccc(Cl)cn2)cc1Cl | -182
Cc1ccc2c(c1)N=C(c1ccc(Cl)cc1)CO2 | -152
O=C1C(Cl)=C(NCCCN2CCOCC2)C(=O)N1CCc1ccccc1 | -126
O=C(Nc1cc(C(F)(F)F)ccc1Cl)C(Sc1nnc(-c2cccs2)o1)c1ccccc1 (centres undefined) | -108.5
O=C(Nc1ccccc1)C1=C[C@@H](c2ccc(C(F)(F)F)cc2)C[C@@H](OCCCCO)O1 | -95.1
O=C(NCC1CCCO1)C(=O)N/N=C/c1ccc(OCc2ccccc2Cl)cc1 (centres undefined) | -106.3
C=CCc1c(C)nc(-c2ccccc2)nc1N/N=C(\C)c1ccc(N)cc1 | -69
CCCc1cc(=O)[nH]c(-n2[nH]c3c(c2=O)CCCC3)n1 | -
Nc1c(C(=O)Nc2ccc3c(c2)OCCO3)nnn1CCc1ccccc1 | -126
COc1ccc(-n2ncc3c(NCCCn4ccnc4)ncnc32)cc1 | -122
O=c1c(N2CCCCC2)coc2ccccc12 | -86
Cc1ccc2nc(NC(=O)CSCC(=O)OCC(=O)c3ccccc3)sc2c1 | -
Cc1nc(N)nc(N)c1CCCc1ccc(Cl)c(Cl)c1 | -
CCc1ccc2[nH]c(C(=O)Nc3ccc(Br)c(C)n3)cc2c1 | -146.2
COc1ccc2cc(CCNC(=O)c3ccco3)c(=O)[nH]c2c1 | -116.5
CC(=O)Oc1ccc2occ(C(=O)c3cccs3)c2c1 | -175.1
O=C(NC1CCCCCCC1)c1c(O)c2ccccc2[nH]c1=O | -99
SMILES | aSyn UTR act
COC(=O)c1sc(Nc2ccccc2)nc1C | -157
Cn1c2c(c(=O)[nH]c1=O)C(c1ccc(O)cc1)C1=C(N2)c2ccccc2C1=O (centres undefined) | -67
Cc1nc(/N=C(\N)NC(=O)c2ccccc2)nc2ccccc12 | -292.2
COC(=O)N/N=C/c1cccc(OCCSc2ccc(Cl)cc2)c1 | -82.2
Brc1ccccc1OCCOc1cccc2cccnc12 | -72.2
O=C(C#Cc1ccccc1)Nc1ccccc1F | -141
CCN(CC)c1nc(Nc2ccc(Cl)cc2)nc(OCC#N)n1 | -
S=C(NCc1ccco1)Nc1ccc(Br)cc1Cl | -141.0
N#CC1=C2SC=C(c3ccc(Br)cc3)N2CCCC1=O | -257
C[C@H](NC(=O)[C@@H]1Cc2ccccc2CN1)C(=O)Nc1ccc2c(c1)OCCO2 | -64.7
O=C(NCCc1ccccc1)Nc1ccc2c(c1)OCO2 | -79.7
COc1ccc2cc(C(=O)NCc3ccccc3)[nH]c2c1 | -65.5
O=C(COc1ccccc1Cl)N1CCc2ccccc2C1 | -91
COc1ccc(/C=N/Nc2nncc3ccccc23)c(OC)c1 | -159.5
COC(=O)c1c(NC(C)=O)sc(C(=O)Nc2ccccc2)c1C | -85
COc1ccc(NC(=S)NC(=O)c2ccccc2)cn1 | -138
Cc1ccc(Nc2nc(N)nc(CSCCO)n2)cc1 | -112
N/C(=N\OC(=O)c1ccccc1Cl)c1ccccn1 | -
Oc1cccc2ccc(/C=C/c3c(F)cccc3Cl)nc12 | -114
O=c1sc(/C=N/Nc2ccccc2)c(Cl)n1Cc1ccccc1 | -84
Cc1ccc(NC(=O)CS(=O)c2ccccc2N)c(C)c1 (centres undefined) | -95.9
CC1(C(=O)N2CCN(Cc3ccccc3Cl)CC2)CC1(Cl)Cl (centres undefined) | -71
Cn1c(=O)n(CCOc2ccccc2Cl)c2ccccc21 | -99
Cc1ccc(N2CSC3=C(C#N)C(c4cccs4)CC(=O)N3C2)cc1 (centres undefined) | -131
O=C(c1cc2ccccc2oc1=O)N(Cc1ccccc1F)C1CCS(=O)(=O)C1 (centres undefined) | -95
SMILES | aSyn UTR act
COc1ccc(/C=N\NC(=O)c2cccc(F)c2)cc1COc1ccccc1 | -
CCOc1ccc(CC(=O)Nc2ccc(-c3ccc4nnc(C)n4n3)cc2)cc1 | -87
CC(=O)c1cccc(NC(=O)c2ccc3c(c2)OCO3)c1 | -128
CCN(CC)S(=O)(=O)c1cccc(-c2cn3cc(C)ccc3n2)c1 | -77.6
Nc1c(C(=O)NCc2ccccc2)sc2nc(N3CCOCC3)c3c(c12)CCCC3 | -
O=C(Nc1ccccc1)C1=C[C@H](c2ccc(C(F)(F)F)cc2)C[C@H](OCCCCO)O1 | -91.2
O=C(Nc1ccc(F)cc1)Nc1cc(OCC(F)(F)F)cc(OCC(F)(F)F)c1 | -
N/C(=N\OC(=O)Cc1ccccc1)c1cccc(Br)c1 | -72
CCc1cccc2c(=O)c(C(=O)N3CCCCCC3)c[nH]c12 | -77.7
COc1ccc2sc3ccccc3c(=O)c2c1OC | -145
CCOc1ccc(NC(=O)c2ccco2)c([N+](=O)[O-])c1 | -131
CC(=O)NCCc1nc2cc(NC(=O)COc3cccc(C)c3)ccc2n1C | -62
CC(C)(C)c1ccc(SCCc2cccnc2)cc1 | -123.0
CCN(CC)C(=O)Oc1ccc2c(=O)c(-c3ccccc3)coc2c1 | -89.9
CCOC(=O)C(NC(=O)c1ccccc1Cl)(Nc1ccc(C)c(C)c1)C(F)(F)F (centres undefined) | -81
CC(C)CNc1nc(N)c([N+](=O)[O-])c(NCC2CCCO2)n1 (centres undefined) | -
O=C(Nc1ccc(-c2nc3ccccc3s2)c(O)c1)C1=COCCO1 | -80
COc1ccc(/C(C)=N/Nc2nc3ccccc3nc2C)cc1 | -67
CC(C)(C)c1cc(NC(=O)c2cccnc2)no1 | -102
CC1CC(C)CN(S(=O)(=O)c2ccc(C(=O)NCCCn3ccnc3)cc2)C1 (centres undefined) | -

Screening data (PubChem BioAssay)
